Screening data (PubChem)
IkB sig inh: IkB Signaling; 110,000 compounds, 0.04% hits; AID 445, 2006; ABC-DLBCL IkBa-CBG/CBR dual luciferase ratio, 4 h; response scale: scaled: untreated 0%, proteasome inhibitor 100%; Potency, µM (series often up to 57.1 µM), for inactives: at the highest dose IkBa stabilization activation; active means well fitted curve in the direction sought with a large enough effect in the signal ratio, not every such curve was filed as active; inconclusive means small, poorly fitted or top-dose-only effect, or a change in a side signal; the % refers to the signal ratio;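 further: the direction sought is a rising ratio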
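Luminescence ratio of IκBα-fused green versus native red beetle luciferase in OCI-Ly3 cells, 4 h post-doxycycline with compound; red signal alone, scaled from basal (0%) to zero light (-100%), flagged nonspecific or cytotoxic effects.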
Imprint erasure: qHTS Assay for Compounds that Induce Erasure of Genomic Imprints. mouse ES Peg3-LacZ reporter, beta-gal luminescence, 40 h. Potency, µM (titrated, usually from 60.7 µM), without a hit: at the highest dose activity change, positive = activation, most hits filed as activators. 110,000 compounds, 0.02% hits. AID 1948, 2009
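Readout: BetaGlo luminescence (5 min, room temp) for LacZ from the normally silent maternal Peg3 allele in female Peg3LacZ-Neo ES cells. Cells 300/well, 40 h, 37C, 5% CO2. Data normalized per plate to negative controls.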
p53ts 32C tox: qHTS Screen for Compounds that Selectively Target Cancer Cells with p53 Mutations: Cytotoxicity of p53ts Cells at the Permissive Temperature. H1299-p53A138V at 32C, ATP luminescence viability, 24 h. Potency, µM (highest dose often 46.1 µM), without a hit: top-dose activity change, negative = cytotoxicity, hits mostly cytotoxic. 130,000 compounds, 0.93% hits;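 further: 0% = DMSO and -100% = full killing by reference compound; nearly all actives have a fitted effect of over 55% in size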
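Cells: H1299 p53ts (A138V), 600/well, pre-incubated 16–30 h at 37C. Cpd up to 46 uM, 24 h, 32C. Readout: ATPlite luminescence, 20 min RT. Normalization: DMSO vs tamoxifen 100 uM. AC50 by Hill equation.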
p53ts 39C kill: qHTS Screen for Compounds that Selectively Target Cancer Cells with p53 Mutations: Cytotoxicity of p53ts Cells at the Nonpermissive Temperature; H1299-p53A138V viability at 39C, ATP luminescence, 24 h; Potency, µM (titrated, usually from 46.1 µM), for inactives: top-dose activity change, negative = cell killing, most hits filed as cytotoxic; 130,000 compounds, 1.5% hits; further: on the % scale 0 is the no-effect control and ±100 the full control effect; nearly all actives have a fitted effect of over 55% in size
Luciferase inh: qHTS Assay for Inhibitors of Firefly Luciferase. purified firefly luciferase, luminescence, 8 min. Potency, µM (top dose mostly 57.1 µM), inactives show top-dose activity change, negative = inhibition, most hits filed as inhibitors. 72,000 compounds, 2.2% hits. AID 411, 2009; further: on the % scale 0 is the no-effect control and ±100 the full control effect; nearly all actives have a fitted effect of over 40% in size
Target sequence (P08659 whole entry, looked up): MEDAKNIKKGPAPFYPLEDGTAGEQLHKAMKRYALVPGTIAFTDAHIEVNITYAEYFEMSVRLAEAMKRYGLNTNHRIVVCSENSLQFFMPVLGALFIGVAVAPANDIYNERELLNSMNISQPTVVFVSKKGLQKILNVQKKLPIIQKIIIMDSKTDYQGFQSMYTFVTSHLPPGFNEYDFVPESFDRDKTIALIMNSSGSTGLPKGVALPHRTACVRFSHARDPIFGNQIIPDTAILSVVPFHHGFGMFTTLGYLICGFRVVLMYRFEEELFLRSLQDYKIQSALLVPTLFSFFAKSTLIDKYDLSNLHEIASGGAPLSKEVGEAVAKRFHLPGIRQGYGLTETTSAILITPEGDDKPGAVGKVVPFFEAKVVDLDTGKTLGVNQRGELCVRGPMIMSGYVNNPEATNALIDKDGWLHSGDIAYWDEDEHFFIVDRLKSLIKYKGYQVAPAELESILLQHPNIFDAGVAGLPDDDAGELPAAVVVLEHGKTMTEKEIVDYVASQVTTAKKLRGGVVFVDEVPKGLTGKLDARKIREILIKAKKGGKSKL
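Luminescence read-out after 8 min at room temperature; enzyme reaction used luciferin plus 10 uM ATP (linear range) in imidazole buffer pH 7.2 with KCl, MgCl2, Tween 20 and BSA. Each sample was run as a titration.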
Numbers without * were called inactive; ? = inconclusive; . = not tested or not shown; ! = not active in a repeat; [ ] = dose if it differs, or a comment. The list is not random: actives were taken first. Their share in the collection is about 2.4%. Unless noted, the call rests on the fitted dose curve; in most records, active means well fitted curve in the direction sought with a large enough effect; inconclusive means small, poorly fitted or top-dose-only effect, or another doubt; inactive means no such curve, though single readings can be large; an effect the other way counts as inactive or inconclusive. Potency means the concentration at half of the fitted maximal effect.

SMILES	IkB sig inh	Imprint erasure	p53ts 32C tox	p53ts 39C kill	Luciferase inh
C=CCNc1ncnc2c1cnn2-c1cccc(C)c1	2%	-41%	?	?	10µM*
Cc1ccc(S(=O)(=O)C2(C(=O)Nc3ccc(Cl)c(C(F)(F)F)c3)CC2)cc1	?	5%[10.9 µM]	0%	-21%	.
CCS(=O)(=O)N1CCCc2cc(C(=O)Nc3cccc(C(C)=O)c3)ccc21	?	-1%[10.9 µM]	-2%	4%	.
CCN1CCc2nc(NC(=O)c3ccc4c(c3)OCCO4)sc2C1	1%	-30%	?	?	16µM*
CN(C)CCN(Cc1ccco1)C(=O)c1oc2ccccc2c1NC(=O)c1cccc(F)c1	-3%	?	-8%	10µM*	.
Cn1nnc(NC(=O)c2ccc(C(C)(C)C)cc2)n1	0%	-38%	10µM*	7.9µM*	10µM*
CCOc1ccc2nc(Cl)c(C3CC(c4ccc(C)cc4)=NN3C(=O)CCCC(=O)O)cc2c1 (stereo not given)	4%	-5%[10.9 µM]	5%	27%	.
CC(C)COc1ccc(C(=O)N2CCCCC2CCN2CCOCC2)cc1 (stereo not given)	1%	-8%[10.9 µM]	2%	-15%	.
Cc1ccc(CNC(=O)c2nc(S(=O)(=O)Cc3ccc(C)cc3)ncc2Cl)cc1	-2%	-8%[10.9 µM]	16µM*	13µM*	.
CCCCN(Cc1ccccc1)C(=O)c1oc(=O)c2ccccc2c1-c1ccc(C)cc1	-1%	-17%[10.9 µM]	13%	-3%	.
[O-][N+]1=c2ccc(Nc3ccccc3)cc2=NC12CCCCC2	?	10%	5µM*	20µM*	-13%
CC(=O)c1sc(NC(=O)c2ccccc2F)nc1C	?	-92%	?	?	16µM*
CCc1ccccc1N1CC(c2nc3ccccc3n2CCOc2ccc(Cl)c(C)c2)CC1=O (stereo not given)	?	-10%[10.9 µM]	?	32µM*	.
CCC(C(=O)NC1CCCCC1)n1c(SCc2cccc(F)c2)nc2ccncc21 (stereo not given)	?	-4%[10.9 µM]	-9%	-16%	.
CCCN1C(=O)C2(c3ccccc31)c1c(oc3ccc(C)cc3c1=O)C(=O)N2CCOC (stereo not given)	1%	-11%[10.9 µM]	-1%	22%	.
O=C1c2ccccc2C(=O)C1c1ccnc2ccccc12	.	.	?	5.6µM*	.
COc1cc(Cl)c(C)cc1Nc1c2c(nc3ccccc13)CCC2	?	-19%[10.9 µM]	?	2µM*	.
O=C(Nc1ccc2c(c1)OCO2)c1cc(C2CC2)on1	14%	-43%	?	?	7.9µM*
C#CCn1c(/C=C/c2ccc(Cl)cc2)nc2ccccc21	?	-26%[10.9 µM]	4µM*	3.2µM*	.
Cc1cccc(/C=C\c2ccccc2)n1	0%	-21%	-29%	-7%	7.9µM*
CCc1ccc(NS(=O)(=O)c2cc(-c3cnc(C4CC4)o3)ccc2C)cc1	14%	15%[10.9 µM]	31%	20µM*	.
COc1ccc(-c2ccc(SCC(=O)Nc3cc(C)on3)nn2)cc1OC	0%	-20%	?	?	13µM*
c1ccc(Nc2ccccc2Nc2ccccn2)nc1	1%	0%	2%	5%	1%
Cc1cccc(OCCCCn2c(C3CC(=O)N(c4ccc(C)cc4C)C3)nc3ccccc32)c1 (stereo not given)	-2%	-10%[10.9 µM]	?	25µM*	.
Nc1ccc(S(=O)(=O)Nc2ccccn2)cc1	1%[25.6 µM]	-12%	.	.	4%[25.5 µM]
SMILES	IkB sig inh	Imprint erasure	p53ts 32C tox	p53ts 39C kill	Luciferase inh
CC(=O)c1cccc(NC(=O)Nc2ccc(C(=O)N3CCOCC3)cc2)c1	-3%	-18%	?	-20%	13µM*
CCOc1ccc2c(c1)sc1nc(C(=O)OC)cc(=O)n12	-2%	-5%	-7%	-7%	1%
Oc1c(CN2CCc3ccccc3C2)cc(Cl)c2cccnc12	?	-31%	13µM*	4µM*	5%
Cc1ccc(NC(=O)c2ccc3c(=O)n4nc(Nc5ccccc5C)sc4nc3c2)cc1C	?	9%[10.9 µM]	13µM*	38%	.
CN1[C@@H]2CC[C@H]1CC(OC(=O)[C@@H](CO)c1ccccc1)C2 (stereo not given in full)	1%[11.4 µM]	-7%[16.8 µM]	.	.	2%[11.4 µM]
N#Cc1cc2c(nc1SCC(=O)N1CCCCC1)CCCC2	1%	21%	-2%	4%	0%
Cc1c2cnn(CC(=O)N3CCCCC3)c(=O)c2c(C)n1Cc1ccc(Cl)cc1	?	-4%[10.9 µM]	7%	-11%	.
CN1CCN(c2ccc(Cl)cc2NC(=O)c2cccc(S(=O)(=O)N(C)C)c2)CC1	1%	-10%	-2%	-20%	3%
Cc1cc(NCCCn2ccnc2)n2nc(-c3ccc(F)cc3)cc2n1	1%	-5%	?	?	13µM*
Cc1c(C(=O)Nc2ccc(N3CCOCC3)cc2)oc2ccccc12	?	-62%	?	?	2.5µM*
Cc1ccccc1C(=O)OCc1cc(=O)n2nc(C3CCCCC3)sc2n1	-1%	-9%[10.9 µM]	7%	-22%	.
COC(=O)Cc1c(C)nc2nc(-c3ccc(OC)cc3)[nH]n2c1=O	?	-64%	?	?	13µM*
COc1cccc(NC(=O)Nc2cccs2)c1	4%	4%	-24%	-16%	16µM*
CCS(=O)(=O)c1ncc(Cl)c(C(=O)N(Cc2ccccc2)c2ccc(OC)cc2)n1	?	-39%[10.9 µM]	20µM*	5µM*	.
CC(=O)[C@]1(O)CC[C@@H]2[C@H]3C[C@@H](C)C4=CC(=O)CC[C@@]4(C)C3[C@@H](O)C[C@]21C (stereo not given in full)	.	-14%[10.9 µM]	.	.	.
Cc1ccc(C)c(Cn2c(SCC(=O)N(C)Cc3ccccc3)nc3ccccc32)c1	?	-12%[10.9 µM]	6%	6%	.
c1ccc(-c2cccc(N3CCCC4(CCNCC4)C3)c2)cc1	-2%[11.4 µM]	.	-19%	13µM*	?
COc1ccc(-n2nc3c(N4CCC(C(=O)NCc5cccc(F)c5)CC4)nnc(C)c3c2C)cc1	-1%	7%[10.9 µM]	?	5µM*	.
CC1=C(c2ccc(F)cc2)S(=O)(=O)N=C1N1CCC(C(=O)NCCc2ccccc2)CC1	2%	11%[10.9 µM]	5%	-11%	.
COc1cc(OC)cc(-c2nc3ccccc3c(=O)o2)c1	.	.	-5%	22%	.
CCCSCCCNC(=O)C1CCN(c2nn3cc(-c4ccc(F)cc4)nc3s2)CC1	.	.	-6%	.	.
CCC(=O)OCc1cnc(C)c2oc(=O)c(C(=O)Nc3ccc(CC)cc3)cc12	-1%	2%[10.9 µM]	2%	-13%	.
